Measurements taken from the supplement of paper PMC6555819.

Assays:
Experiment in all cases: PBM binding z-score (relative to random genomic background probes); higher = stronger binding; sequences stand for … in GC…GCGATTGACAGCGTAGAATGAAGG
[1] = test system: FXR:RXRa (NR concentration 270 nM, RXRa partner concentration 90 nM)
Method in brief: (§1)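 Custom Agilent 4×180K protein-binding microarrays carried double-stranded probes, each with a 34-nt variable region. These regions held direct-repeat seeds, single-nucleotide variants, half-site ablations and random human genomic background sequences. Ligand-free nuclear receptor dimers were incubated on the arrays for 1 h, antibodies against each partner (one per run) detected binding, and scanned fluorescence was regression-normalized. Binding z-scores take the random background probes as reference.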

[2] = test system: LXRa:RXRa (NR concentration 270 nM, RXRa partner concentration 90 nM)
Method in brief: as §1

[3] = test system: LXRa homodimer (NR concentration 270 nM)
Method in brief: as §1

[4] = test system: LXRb:RXRa (NR concentration 270 nM, RXRa partner concentration 90 nM)
Method in brief: as §1

[5] = test system: LXRb homodimer (NR concentration 270 nM)
Method in brief: as §1

[6] = test system: PPARa:RXRa (NR concentration 270 nM, RXRa partner concentration 90 nM)
Method in brief: as §1

[7] = test system: PPARg:RXRa (NR concentration 180 nM, RXRa partner concentration 90 nM)
Method in brief: as §1

[8] = test system: PPARg:RXRa 270nM:90nM, anti-RXR (NR concentration 270 nM, RXRa partner concentration 90 nM)
Method in brief: as §1

[9] = test system: PPARg:RXRa 30nM:10nM, anti-RXR (NR concentration 30 nM, RXRa partner concentration 10 nM)
Method in brief: as §1

[10] = test system: PPARg:RXRa 90nM:30nM, anti-RXR (NR concentration 90 nM, RXRa partner concentration 30 nM)
Method in brief: as §1

Sequence | PBM binding z-score [1] | PBM binding z-score [2] | PBM binding z-score [3] | PBM binding z-score [4] | PBM binding z-score [5] | PBM binding z-score [6] | PBM binding z-score [7] | PBM binding z-score [8] | PBM binding z-score [9] | PBM binding z-score [10]
AGTCAAAGTTCACTTGGTAACGTAAGATTCAGCT | 4.85 | 5.05 | 3.34 | 3.4 | 1.63 | 3.85 | 5.08 | 5.79 | 2.52 | 4.52
TCTTGTAGATCAACAGGAGGTTAAGACAGATCGA | 0.088 | 1.15 | -0.145 | 0.737 | -0.342 | 1.3 | 0.205 | 1.36 | 2.4 | 2.07
ATACCAAGGTGATCGTGAGGTCGTTGTTACTAAC | 1.57 | 1.11 | 0.763 | 1.32 | 0.361 | 1.47 | 0.364 | 0.56 | -0.301 | 0.535
CCTACTGTGCCATCAGGTCATTGATATCAACGTT | 2.23 | 2.1 | 2.57 | 2.75 | 1.14 | 2.82 | 2.29 | 3.15 | 1.39 | 2.7
CGTCAAAGTTCAACTAAGGTACCGTAAAGCACGC | 7.12 | 6.16 | 4.3 | 4.18 | 2.24 | 5.12 | 4.93 | 5.42 | 2.29 | 4.15
GCTGCTATGTCAGGTTGGTCAGCTAACGGGTACG | -0.0269 | -0.171 | -0.277 | -0.513 | -0.58 | -0.327 | -0.164 | -0.401 | -0.739 | -0.312
ACTCAAAGTTCACTAGGTAACGTAAGATTCAGCT | 5.32 | 5.16 | 3.54 | 3.55 | 1.83 | 4.73 | 5.15 | 5.21 | 2.16 | 4.22
GGACCAAGGTGAATAGGTCGTTGATGAGTAGGCG | 0.798 | 0.779 | -0.0064 | 0.446 | -0.809 | 2.28 | 1.47 | 1.59 | 0.243 | 0.903
AGAACGAGGGCACGCTGAGTTGTTAGCAGAGTAG | 0.878 | 0.882 | -0.742 | 0.17 | -1.13 | 2.18 | 1.94 | 1.79 | 0.32 | 1.16
ACTATTAGTAGACTTAGGGCAACCGATACGACGC | -0.142 | -0.0337 | 0.0948 | -0.377 | 0.454 | -0.25 | 1.13 | 0.419 | 0.331 | 0.394
TCTTGTAGATCAAAGGTTGAGAAAGCCGAAGCCT | 0.89 | 0.864 | -0.12 | 0.541 | -0.308 | 3.14 | 5.99 | 6.2 | 5.78 | 6.91
TAGCCTAGGTCATTGGGCCAGTAGAGTACGCATC | 3.86 | 3.33 | 0.509 | 2.17 | -0.0447 | 3.92 | 3.68 | 3.97 | 0.744 | 2.76
CAAACTAGGTCACGGGAAGGTCAAAGTCCGCATG | 6.63 | 5.83 | 4.52 | 5.56 | 0.929 | 6.51 | 10.1 | 7.81 | 6.78 | 7.95
CAAACTAGGTCACCGGAAGGTCAAAGTACGCATG | 6.81 | 6.23 | 5.23 | 5.83 | 1.75 | 6.36 | 9.91 | 8.16 | 6.57 | 7.9
ATCTCTAGGTAAGACTCAGTCCAGTGAAGAACGC | 0.392 | 0.554 | -0.00583 | -0.0175 | 0.668 | -0.0468 | 0.17 | 0.258 | 0.405 | 0.142
TCGAGTAGGATACCAATGGGGCATTCAGCTTTCT | -0.594 | -0.525 | -0.966 | -0.394 | -0.758 | -0.335 | -0.0828 | -0.0523 | 0.785 | 0.306
TCTTGTAGAACAGCAGGTTAAGAAAGCTGGCCAA | -0.25 | -0.235 | -0.708 | -0.0015 | -0.898 | 0.675 | -0.134 | 1.17 | 2.2 | 1.9
CGTCAAAGTTCAAGTAAGGTAACGTAAAGCACGC | 6.99 | 6.43 | 4.16 | 4.1 | 1.85 | 5.15 | 5.02 | 5.63 | 2.56 | 4.25
GCTAGCAGGCCATATGGGTCACTCAATGACGGGC | 0.207 | 0.285 | -0.185 | 0.489 | -0.907 | 1.98 | 1.57 | 1.27 | -0.31 | 0.766
GCTCGGAGCACAAGGTCAGAGCTTTGTCCGTAGA | 1.22 | 1.42 | -0.454 | 0.993 | -1.38 | 2.34 | 0.273 | 1.03 | -0.387 | 0.2
GCGACTGGGGCAAAGCAGGTTACCTTAAGGTTGG | 0.232 | 0.16 | -0.422 | 0.247 | -0.607 | 1.31 | 0.947 | 1.35 | -0.661 | 0.437
CAAACTAGGTCAAGAGGTCAAAGCCCGCTTCCCG | 7.07 | 6.28 | 5.68 | 5.4 | 1.5 | 6.76 | 10.1 | 8.55 | 7.71 | 8.87
CGTCAAAGTTCAACTAACGTAACGTAAAGCACGC | 6.21 | 5.98 | 3.62 | 4.08 | 2.43 | 4.99 | 4.65 | 5.21 | 2.17 | 4.04
ACAGCCAGGTGATGAAGGTAACTCAGGCTATCAT | -0.381 | -0.496 | -0.468 | -0.553 | -0.982 | 0.0268 | 0.565 | -0.0458 | -0.229 | -0.315

Sequence | PBM binding z-score [1] | PBM binding z-score [2] | PBM binding z-score [3] | PBM binding z-score [4] | PBM binding z-score [5] | PBM binding z-score [6] | PBM binding z-score [7] | PBM binding z-score [8] | PBM binding z-score [9] | PBM binding z-score [10]
ATATGTATGTTATCGGGTCATTCAGTTTGCGCAT | 1.97 | 2.23 | 0.86 | 2.38 | 1.09 | 3.32 | 2.67 | 2.71 | 0.938 | 2.09
CAAACTAGGTTACGAAAGGTCAAAGTCGAATGAC | 5.93 | 8.59 | 8.28 | 7.69 | 2.88 | 6.1 | 8.03 | 7.02 | 4.81 | 6.47
AATTACGGGTCAACGAGGTTATAGCACGCGTATA | 7.35 | 6.12 | 3.47 | 4.88 | 1.02 | 6 | 6.93 | 6.19 | 2.81 | 5.1
CCAGACAGGTGAAAGGTAACTCTGTCTGGTACGC | 0.257 | 1.07 | -0.318 | 0.89 | -0.274 | 3.45 | 5.57 | 6.03 | 4.71 | 5.8
GGAACGAGGGCAATGTTGATAGCATCTGTCGACG | 0.66 | 0.337 | -0.33 | 0.395 | -0.557 | 1.66 | 1.4 | 1.49 | 0.128 | 0.931
GATACAGGGTCAGCTAGAGGCCAGAGCATGGAAA | 4.96 | 2.87 | -0.62 | 2.42 | -0.712 | 4.58 | 3.81 | 3.58 | 1.01 | 2.09
ATATGTAGGTTAGCTGGGGTCATCCAGACTAGGC | 4.52 | 5.5 | 2.24 | 4.39 | 0.905 | 5.22 | 5.73 | 5.6 | 2.9 | 4.8
AGAATGAGGTTACCAAAGATCAGGGATACGCTTG | 1.93 | 5.68 | 0.0211 | 2.95 | 0.0562 | 3.28 | 2.84 | 2.6 | 1.03 | 1.77
CTACCAAGGTGAACAAGGTCGTGGATTACTATTC | 1.7 | 1.56 | -0.154 | 1.73 | -0.448 | 2.96 | 1.5 | 1.61 | 0.053 | 0.918
TCTGCTAGGTCTGTTGGTCAGCTAACGAGCTGCC | -0.418 | -0.439 | -1.21 | -0.715 | 0.485 | -0.204 | -1.23 | 0.384 | 0.834 | 0.687
ATCAAAAGGTCGACGAGGTGAGTATACACCGTTT | 4.64 | 3.46 | 0.265 | 2.86 | 0.587 | 4.82 | 3.29 | 3.63 | 1.47 | 2.53
TTACCATGGTGAGCTGAGGTCGTTGATCCAACTC | 0.322 | 0.0093 | -0.568 | 0.111 | -1.05 | 0.702 | -0.38 | -0.0543 | -0.214 | -0.294
ACAGACAGGTGAGTGAAGGTAACACAGCTGGACG | 0.433 | 0.227 | -0.295 | -0.073 | -0.319 | 0.307 | 1.16 | 0.43 | 0.00598 | 0.0299
TCTTGTAGATCAACAGGAGGTTAAGCAAGATCGA | 0.257 | 0.838 | -0.069 | 0.853 | -0.368 | 1.48 | 0.076 | 1.47 | 2.39 | 1.74
TCTAGCAGGCCAGAGGGTCACTAAAGAGGTACGG | 0.744 | 0.827 | -0.521 | 0.924 | -1.08 | 2.12 | 1.48 | 2.66 | 1.97 | 2.41
GTACCAAGGTGAATAGGTGGTTGATGAGTAGGCG | 0.118 | 0.242 | -0.513 | -0.25 | -0.203 | 0.864 | 0.851 | 0.683 | 0.0319 | 0.389
CGTCCAATGTCAAAGGTCAGTGAAGAGATGACGG | 4.62 | 4.48 | 1.56 | 3.64 | 0.773 | 5.18 | 6.67 | 6.88 | 4.57 | 6.96
AGTACGAGGGCAATGAGTTGATAGCACGGGTGGC | 0.396 | 0.352 | -0.477 | 0.0796 | -0.401 | 0.795 | 1.08 | 0.242 | -0.0294 | 0.117
TCGAGTAGGTTACAAATGGGGCATTCAGCTTTCT | 0.181 | 1.08 | -0.216 | 1.01 | -0.699 | 1.25 | 0.565 | 1.21 | 1.43 | 1.04
ATCTAAAGGTCGACGAGGTGAGTATACACCGTTT | 4.77 | 4.07 | 0.832 | 3.04 | 0.727 | 4.38 | 3.31 | 3.51 | 1.21 | 2.67
GGAACGAGTGCATTCGAGTTGATAGCATGGCGAT | -0.159 | 0.374 | -0.89 | -0.659 | -1.1 | -0.426 | 0.302 | -0.652 | -0.79 | -1.09
GGAAAGAGGGCAAAGTTGATAGCATCTGTCGACG | 2.04 | 1.94 | 0.254 | 1.64 | 0.832 | 4.24 | 6.06 | 6.9 | 5.92 | 7.29
AGAACAAGGGCAATGAGTTGATAGCACGGGTGGC | 0.13 | 0.0784 | -0.454 | 0.0189 | 0.008 | 0.573 | 1.26 | 0.0922 | -0.195 | -0.176
CCTAGCAGGCCAATCTGAGTCACTCAAGGCTTGA | -0.524 | -0.573 | -0.759 | -0.644 | -0.64 | -0.513 | -0.183 | -0.961 | -0.966 | -1.25
